The source of these data is article PMC5700166.

In this test the target is T1, GST-Nv-NF-kB (Ser allele) (Nematostella vectensis, UniProt A7UNT2 2-411).
T1 sequence: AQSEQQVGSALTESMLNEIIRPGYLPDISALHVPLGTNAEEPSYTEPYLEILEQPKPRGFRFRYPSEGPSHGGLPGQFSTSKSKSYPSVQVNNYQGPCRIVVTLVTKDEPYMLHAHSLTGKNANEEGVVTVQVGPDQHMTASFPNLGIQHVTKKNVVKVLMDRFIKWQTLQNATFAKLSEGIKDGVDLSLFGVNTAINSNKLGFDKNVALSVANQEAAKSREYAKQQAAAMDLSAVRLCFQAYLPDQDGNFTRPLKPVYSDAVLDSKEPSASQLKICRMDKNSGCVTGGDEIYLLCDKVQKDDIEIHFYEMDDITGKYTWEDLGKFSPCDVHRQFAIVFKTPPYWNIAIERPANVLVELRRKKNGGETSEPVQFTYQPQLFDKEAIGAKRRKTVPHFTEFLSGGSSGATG
Kind of test: protein-binding microarray (PBM); PBM: ~300 nM protein, 6 mM HEPES pH 7.8, 80 mM KCl, 0.5 mM EDTA, 0.5 mM EGTA, 6% glycerol, 35 ng/ul poly-dIdC, 1% milk, 1 h, room temperature; Ap Aiptasia and Nv Nematostella (sea anemones) / Co Capsaspora / Aq Amphimedon (sponge) / Dm Drosophila / Hu human; RHD is the Rel homology domain; high values mean tight binding. The following applies: dsDNA, one strand shown.
Consider “CCGATTAACATCAGGAGATCCCCTGATGTTAATCGGGTCTTGATTCGCTTGACGCTGCTG”, for which the binding signal turned out to be 6.55 z-score. The figure for “CCGATTAACATCAAACCCCCCCATGATGTTAATCGGGTCTTGATTCGCTTGACGCTGCTG” is 4.41 z-score.

“CCGATTAACATCAAGGGGGGACTTGATGTTAATCGGGTCTTGATTCGCTTGACGCTGCTG” gave a binding signal of 4.99 z-score. Consider “CCGATTAACATCAGGGGGAGTTATGATGTTAATCGGGTCTTGATTCGCTTGACGCTGCTG”, for which the binding signal is 6.11 z-score.

In turn, “CCGATTAACATCATGGGGGGGAATGATGTTAATCGGGTCTTGATTCGCTTGACGCTGCTG” registered a binding signal of 4.89 z-score.

For the sequence “CCGATTAACATCAAAAGCCCCCTTGATGTTAATCGGGTCTTGATTCGCTTGACGCTGCTG”, the binding signal was 5.65 z-score. The figure for “CCGATTAACATCAAACAGTCCCCTGATGTTAATCGGGTCTTGATTCGCTTGACGCTGCTG” is 4.53 z-score; for “CCGATTAACATCAGTGTCCCGTTTGATGTTAATCGGGTCTTGATTCGCTTGACGCTGCTG” it is 1.48 z-score; for “CCGATTAACATCAGGGGGTGGAATGATGTTAATCGGGTCTTGATTCGCTTGACGCTGCTG” it is 4.75 z-score. The figure for “CCGATTAACATCAAGGGGGGGGATGATGTTAATCGGGTCTTGATTCGCTTGACGCTGCTG” is 5.62 z-score. The figure for “CCGATTAACATCAATATCCCCCCTGATGTTAATCGGGTCTTGATTCGCTTGACGCTGCTG” is 6.44 z-score; for “CCGATTAACATCAAGGGGGGTTATGATGTTAATCGGGTCTTGATTCGCTTGACGCTGCTG” it is 5.24 z-score.

On to “CCGATTAACATCAGATAACCCCCTGATGTTAATCGGGTCTTGATTCGCTTGACGCTGCTG”, for which the binding signal is 5.95 z-score.

In turn, “CCGATTAACATCACATTGGGAAATGATGTTAATCGGGTCTTGATTCGCTTGACGCTGCTG” came in with a binding signal of 1.58 z-score. The figure for “CCGATTAACATCACTCCCCCCCCTGATGTTAATCGGGTCTTGATTCGCTTGACGCTGCTG” is 4.8 z-score. For “CCGATTAACATCAGGAAAGCCCCTGATGTTAATCGGGTCTTGATTCGCTTGACGCTGCTG”, the binding signal worked out at 6.08 z-score. The figure for “CCGATTAACATCAGATCCCCCCCTGATGTTAATCGGGTCTTGATTCGCTTGACGCTGCTG” is 5.97 z-score; for “CCGATTAACATCAGGGGGGGACATGATGTTAATCGGGTCTTGATTCGCTTGACGCTGCTG” it is 4.34 z-score. As to “CCGATTAACATCAGAAAAACACCTGATGTTAATCGGGTCTTGATTCGCTTGACGCTGCTG”, the binding signal worked out at 4.39 z-score.

Regarding “CCGATTAACATCAAAACACCCCCTGATGTTAATCGGGTCTTGATTCGCTTGACGCTGCTG”, the binding signal worked out at 5.6 z-score. In turn, “CCGATTAACATCAAGGGGGGAACTGATGTTAATCGGGTCTTGATTCGCTTGACGCTGCTG” registered a binding signal of 6.05 z-score. As to “CCGATTAACATCAAACATCCCCCTGATGTTAATCGGGTCTTGATTCGCTTGACGCTGCTG”, the binding signal worked out at 6.41 z-score. The figure for “CCGATTAACATCAAATTTACCCCTGATGTTAATCGGGTCTTGATTCGCTTGACGCTGCTG” is 5.32 z-score; for “CCGATTAACATCATGGGAAGGTTTGATGTTAATCGGGTCTTGATTCGCTTGACGCTGCTG” it is 1.52 z-score; for “CCGATTAACATCAAAATACCCCTTGATGTTAATCGGGTCTTGATTCGCTTGACGCTGCTG” it is 6.34 z-score.

Regarding “CCGATTAACATCAAGAGTCCCCCTGATGTTAATCGGGTCTTGATTCGCTTGACGCTGCTG”, the binding signal is 5.78 z-score. With “CCGATTAACATCAGAAATTACCCTGATGTTAATCGGGTCTTGATTCGCTTGACGCTGCTG” the figure was 5.41 z-score; with “CCGATTAACATCAGAAATGCCCCTGATGTTAATCGGGTCTTGATTCGCTTGACGCTGCTG”, 3.44 z-score; with “CCGATTAACATCAGACATGGGAATGATGTTAATCGGGTCTTGATTCGCTTGACGCTGCTG”, 1.34 z-score. Consider “CCGATTAACATCAGGGGCTTACCTGATGTTAATCGGGTCTTGATTCGCTTGACGCTGCTG”, for which the binding signal stood at 3.61 z-score.

“CCGATTAACATCAGAAGTCCCCCTGATGTTAATCGGGTCTTGATTCGCTTGACGCTGCTG”: the binding signal was found to be 6.47 z-score.

As to “CCGATTAACATCAATAAAATCCCTGATGTTAATCGGGTCTTGATTCGCTTGACGCTGCTG”, the binding signal is 4.09 z-score. “CCGATTAACATCACAGAGTCCCCTGATGTTAATCGGGTCTTGATTCGCTTGACGCTGCTG” registered a binding signal of 6.04 z-score. The figure for “CCGATTAACATCACATACCTACCTGATGTTAATCGGGTCTTGATTCGCTTGACGCTGCTG” is 1.21 z-score; for “CCGATTAACATCACGCGTCTACCTGATGTTAATCGGGTCTTGATTCGCTTGACGCTGCTG” it is 1.34 z-score.

Regarding “CCGATTAACATCAGGGCATGCCCTGATGTTAATCGGGTCTTGATTCGCTTGACGCTGCTG”, the binding signal came out at 1.33 z-score.

Sequence “CCGATTAACATCAGGAAATACCCTGATGTTAATCGGGTCTTGATTCGCTTGACGCTGCTG” yielded a binding signal of 6.46 z-score.
